Assay [1] can be described thus: qHTS assay for measurement of the activity of small molecule inhibitors on Zika virus induced Caspase-3 activity in human astrocytoma cells (AID 1224859). In short, it runs like this:
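Human SNB-19 astrocytoma cells in RPMI 1640 with 10% FBS receive compound one hour ahead of Zika virus at 2 FFU/cell. After 6 h infection, caspase-3/7 activity is detected by Caspase-Glo luminescence.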

Assay [2] in a line: qHTS assay to identify small molecule inhibitors of chordoma cells - UCH-1 (AID 1259355). Note: nearly all actives have a fitted effect of over 55% in size. Note: potency is the fitted concentration of half-maximal effect; series mostly up to about 46 µM. In short, it runs like this:
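A 48hr growth-inhibition format: each drug tested at 15 concentrations together with added auranofin, camptothecin, doxorubicin, rubitecan and topotecan, with cell viability quantified as CellTiter-Glo luminescence.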

Assay [3] in a line: qHTS assay to identify small molecule inhibitors of chordoma cells - UCH-2 (AID 1259356). Note: potency is the fitted concentration of half-maximal effect.
Assay [4] in a line: P-glycoprotein substrates identified in KB-8-5-11 adenocarcinoma cell line, qHTS therapeutic library screen (AID 1346987). Note: nearly all actives have a fitted effect of over 65% in size. Note: potency is the fitted concentration of half-maximal effect. The gist of the method:
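Compounds are pinned in dose-response onto KB-8-5-11 cells (500 cells/well, colchicine-free medium) and left 72 h at 37 degree C. CellTiter-Glo luminescence then yields AC50 values.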

Assay [5] in a line: NS1 protein of Zika virus - qHTS assay to identify small molecule inhibitors in human HEK 293 cells (AID 1347053). Note: nearly all actives have a fitted effect of over 55% in size. Note: potency is the fitted concentration of half-maximal effect. In short, it runs like this: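 TR-FRET signal from two anti-ZIKV NS1 antibodies quantified NS1 in HEK 293 cells 24 h after MR766 infection at MOI = 0.5; compounds were added 1 h before virus. Uninfected cells and infected cells defined the NS1 normalization range.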

Assay [6] in a line: qHTS of pediatric cancer cell lines to identify multiple opportunities for drug repurposing: Primary screen for TC32 cells (AID 1347089). Note: nearly all actives have a fitted effect of over 60% in size. Note: potency is the fitted concentration of half-maximal effect. In short, it runs like this:
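qHTS, TC32, 48 h drug treatment, CellTiter-Glo luminescence as a proxy for metabolically active cells; primary top concentration 46 µM (MIPE 11-pt, NPC 8-pt); confirmatory 11-pt.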

Assay [7] in a line: qHTS of pediatric cancer cell lines to identify multiple opportunities for drug repurposing: Primary screen for A673 cells (AID 1347092). Note: nearly all actives have a fitted effect of over 45% in size. Note: potency is the fitted concentration of half-maximal effect. In short, it runs like this:
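Luminescence from CellTiter-Glo, taken after 15 min at room temperature, served as the proxy for metabolically active cells following 48 h treatment. Both potency and efficacy were taken from curves fitted to the titration data.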

Assay [8] can be described thus: qHTS of pediatric cancer cell lines to identify multiple opportunities for drug repurposing: Primary screen for SK-N-MC cells (AID 1347093). Note: potency is the fitted concentration of half-maximal effect. In short, it runs like this: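 Metabolically active cells were quantified by ATP-dependent luminescence (CellTiter-Glo, 15 min at room temperature) following 48 h treatment. Cells had been plated at 500-1,000 per well and settled for 5 h beforehand.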

The nature of assay [9]: qHTS of pediatric cancer cell lines to identify multiple opportunities for drug repurposing: Primary screen for BT-37 cells (AID 1347094). Note: potency is the fitted concentration of half-maximal effect. The gist of the method:
(§1)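 Viability was measured as metabolically active cells after 48 hours of treatment, read by CellTiter-Glo luminescence. Compounds were tested at multiple final concentrations, giving concentration-response curves.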

Assay [10] in a line: qHTS of pediatric cancer cell lines to identify multiple opportunities for drug repurposing: Primary screen for NB-EBc1 cells (AID 1347095). Note: potency is the fitted concentration of half-maximal effect. In short, it runs like this: as §1
Assay [11] can be described thus: qHTS of pediatric cancer cell lines to identify multiple opportunities for drug repurposing: Primary screen for DAOY cells (AID 1347090). Note: nearly all actives have a fitted effect of over 55% in size. Note: potency is the fitted concentration of half-maximal effect. In short, it runs like this:
(§2)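 Eight- or eleven-point concentration series, 48 h treatment at 37 degrees C in growth media; readout CellTiter-Glo luminescence. Potency and efficacy were taken from the concentration-response curves.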

Assay [12] is described as follows: qHTS of pediatric cancer cell lines to identify multiple opportunities for drug repurposing: Primary screen for SJ-GBM2 cells (AID 1347091). Note: potency is the fitted concentration of half-maximal effect. The gist of the method:
as §2

Values joined by “and” are separate entries in the source; they are usually repeats but may differ in a detail not shown here. Equal entries are not always repeated. Inconclusive results are not listed. Active and inactive are the calls of the source. Calls come from the whole dose curve; as a rule, active = well fitted curve in the direction sought with a large enough effect; inconclusive = small, poorly fitted or top-dose-only effect, or another doubt; inactive = no such curve, though single readings can be large; an effect the other way counts as inactive or inconclusive.

In the case of `COc1cc(O)c(C(=O)c2ccccc2)cc1S(=O)(=O)O`, in [1], the result was inactive. In addition, the Potency entry in [2], in [3], in [4], in [5], in [6] and in assay [7] was “inactive” in each case. The Potency result in [8], in assay [9] and in assay [10] was “inactive” each time.
As to `CCN(CC)CCOC(=O)C(Cc1cccc2ccccc12)CC1CCCO1` (configuration not stated), the call in assay [1] was inactive. Also, the Potency entry in [2], in assay [3], in assay [5], in assay [6], in assay [11] and in [12] was “inactive” in each case. The Potency entry in assay [7], in [9] and in assay [10] was “inactive” each time.
Take `O=C(Nc1ncc([N+](=O)[O-])s1)c1cccs1`: the outcome in assay [1] was inactive. Also, the Potency in assay [2] is 14.1 µM (active); in assay [4], 16.4 µM (active); in [11], 16.8 µM (active); in assay [9] it was 24.6 µM (active). The Potency result in assay [3] and in [5] was “inactive” each time.
Take `CCCCCN=C(N)N/N=C/c1c[nH]c2ccc(OC)cc12`: in assay [1], the compound was classed as inactive. Also, the Potency entry in assay [2], in [3] and in assay [4] was “inactive” each time. In addition, the Potency in [9] was 24.6 µM (active).
Turning to `CCCCC(CC)COC(=O)/C=C/c1ccc(OC)cc1` (configuration not stated), the call in assay [1] was inactive. Further, the Potency entry in assay [2], in assay [3], in assay [4], in assay [5], in assay [6] and in [8] was “inactive” in each case. In addition, the Potency result in assay [9] and in assay [10] was “inactive” throughout.
Consider `O=C(CCCN1CC=C(n2c(=O)[nH]c3ccccc32)CC1)c1ccc(F)cc1`, for which the compound was called inactive in [1]. Further, the Potency entry in assay [2], in [3], in assay [4], in assay [5], in assay [11] and in assay [12] was “inactive” each time. Moreover, the Potency result in [10] is “inactive”.
For the compound `NC(N)=NN=C(/C=C/c1ccc([N+](=O)[O-])o1)/C=C/c1ccc([N+](=O)[O-])o1`, in assay [1], the compound was called inactive. In addition, the Potency in assay [2] was 10 µM (active); in assay [3] it was 16.4 µM (active); in assay [4], 4.61 µM (active); in [6], 6.64 µM (active); in assay [7], 1.06 µM (active); in assay [9], 11 µM (active). Further, the Potency in assay [10] is 5.31 µM (active).
With `c1ccc(-c2nc[nH]c2-c2ccccc2)cc1`, the compound was called inactive in assay [1]. The Potency entry in [2], in assay [3], in assay [5], in assay [6], in assay [11] and in [12] was “inactive” each time. For the same compound, the Potency entry in [7], in [8], in assay [9] and in assay [10] was “inactive” throughout.
On to `Cc1ccc(O)c([C@H](CCN(C(C)C)C(C)C)c2ccccc2)c1`, for which the outcome in assay [1] was inactive. The Potency entry in assay [2], in [3], in [5], in assay [6], in assay [11] and in assay [12] was “inactive” each time. For the same compound, the Potency entry in [7] and in assay [9] was “inactive” each time.
Turning to `CN1CCN(c2cc3c(cc2F)c(=O)c(C(=O)O)cn3-c2ccc(F)cc2)CC1`, the outcome in assay [1] was inactive. Moreover, the Potency result in assay [2], in assay [3], in assay [5], in assay [6], in [11] and in assay [12] was “inactive” throughout. Also, the Potency result in [7], in [8], in assay [9] and in assay [10] was “inactive” throughout.
For `CCCCCCCCCCCCCC[N+](C)(C)Cc1ccccc1`, the compound was called inactive in assay [1]. In addition, the Potency result in assay [2], in assay [3] and in assay [4] was “inactive” each time. Also, the Potency in [12] was 21.1 µM (active); in [7], 13.3 µM (active); in [8], 11.9 µM (active); in [9], 24.6 µM (active).
Regarding `CCCCCCCCCCCCOCCOCCOCCOCCOCCOCCOCCOCCOCCO`, the call in [1] was inactive. Moreover, the Potency result in assay [2], in assay [3] and in [5] was “inactive” each time. The Potency in assay [4] was 3.26 µM (active); in assay [11], 16.8 µM (active); in assay [7], 21.1 µM (active); in [9], 19.5 µM (active).
Turning to `NC(=O)C1(N2CCCCC2)CCN(CCCC(=O)c2ccc(F)cc2)CC1`, in assay [1], the compound was called inactive. Moreover, the Potency entry in [2], in assay [3], in [5], in [6], in [11] and in assay [12] was “inactive” each time. Moreover, the Potency entry in [7], in assay [8], in assay [9] and in assay [10] was “inactive” each time.
As to `Nc1nc(Cl)nc2c1ncn2[C@@H]1O[C@H](CO)[C@@H](O)[C@@H]1F`, the call in assay [1] was inactive. Moreover, the Potency result in [2] and in [3] was “inactive” each time. For the same compound, the Potency in [5] is 4.47 µM (active); in [6] it was 0.264 µM (active); in assay [11], 0.422 µM (active); in assay [12], 0.0266 µM (active); in assay [7], 0.422 µM (active); in assay [8] it was 0.0299 µM (active). In addition, the Potency is 0.309 µM (active) in assay [9] and 0.211 µM (active) in [10].
For the compound `COc1cc([C@H]2Oc3cc([C@H]4Oc5cc(O)cc(O)c5C(=O)[C@@H]4O)ccc3O[C@@H]2CO)ccc1O`, the call in assay [1] was inactive. The Potency entry in [2], in assay [3], in assay [4], in [5], in assay [11] and in [9] was “inactive” in each case. Further, the Potency result in [10] was “inactive”. Moreover, the Potency in [8] was 33.5 µM (active).
Take `CCCCCCCCCCCCCC(=O)OC(C)C`: the result in assay [1] was inactive. Moreover, the Potency result in [2], in [3], in assay [5], in assay [6], in assay [11] and in assay [12] was “inactive” each time. In addition, the Potency entry in assay [7], in assay [8], in assay [9] and in assay [10] was “inactive” each time.
For `CCCCCCCCNC(C)C(O)c1ccc(SC(C)C)cc1` (configuration not stated), the call in [1] was inactive. Moreover, the Potency is 35.5 µM (active) in [2], 11.6 µM (active) in [4], 16.8 µM (active) in assay [8] and 27.6 µM (active) in [9]. Besides, the Potency result in assay [3] and in assay [6] was “inactive” in each case.
Consider `N#C/C(=C1\SCC(c2ccccc2Cl)S1)n1ccnc1` (configuration not stated), for which, in assay [1], the compound was called inactive. In addition, the Potency entry in [2], in [3], in assay [5], in assay [6], in [11] and in assay [12] was “inactive” in each case. For the same compound, the Potency entry in [7], in [8], in [9] and in assay [10] was “inactive” each time.
With `CC[C@]12CCCN3CCc4c(n(c5ccccc45)C(=O)C1)[C@@H]32`, the outcome in assay [1] was inactive. Moreover, the Potency entry in [2], in assay [3] and in assay [5] was “inactive” throughout. For the same compound, the Potency in assay [4] was 5.56 µM (active) and 5.8 µM (active); in [12], 5.96 µM (active); in assay [7], 10.6 µM (active); in assay [8], 5.96 µM (active).
As to `C[C@]12CCC(=O)C=C1C=C[C@@H]1[C@@H]2CC[C@@]2(C)[C@H]1CC[C@@]21CCC(=O)O1`, the result in assay [1] was inactive. The Potency entry in assay [2], in assay [3], in assay [5], in assay [6], in assay [12] and in assay [9] was “inactive” each time. Further, in assay [10], the Potency result is “inactive”.
For the compound `CNCCCCOc1ccccc1Cc1ccccc1`, in assay [1], the compound was called inactive. Further, the Potency result in assay [2], in assay [3], in assay [5], in assay [6], in assay [11] and in assay [10] was “inactive” in each case. Further, in assay [7], the Potency is 26.6 µM (active).
For the compound `CCCN(CCc1cccs1)[C@H]1CCc2c(O)cccc2C1`, the compound was called inactive in [1]. In addition, the Potency result in assay [2], in assay [3], in [5], in [6], in assay [11] and in assay [12] was “inactive” in each case. The Potency result in [8] and in [10] was “inactive” in each case.
As for `O=[N+]([O-])c1ccc(/C=N\O)o1`, in assay [1], the compound was classed as inactive. Besides, the Potency result in [2], in assay [3], in assay [5], in assay [6], in assay [11] and in assay [12] was “inactive” in each case. Also, the Potency result in assay [9] and in assay [10] was “inactive” each time. Moreover, the Potency in assay [8] is 4.22 µM (active).

(Values after PubChem BioAssay (NCATS).)
